Here are results for 22 molecules from PubChem BioAssay AID720540 (National Center for Advancing Translational Sciences (NCATS), 2013).

Among all 1,300 compounds or so, about 460 (35%) were called active. Inconclusive results (about 39%) are left out. This is one part of the list. A number with no mark means an inactive call. Calls come from the whole dose curve; as a rule, active = well fitted inhibition curve with a large enough effect; inconclusive = small, poorly fitted or top-dose-only effect; inactive = flat fitted curve, though single readings scatter.
Potency is the fitted concentration of half-maximal effect.

Protein phosphatase EYA2 (Homo sapiens), sequence (O00167 whole entry, looked up): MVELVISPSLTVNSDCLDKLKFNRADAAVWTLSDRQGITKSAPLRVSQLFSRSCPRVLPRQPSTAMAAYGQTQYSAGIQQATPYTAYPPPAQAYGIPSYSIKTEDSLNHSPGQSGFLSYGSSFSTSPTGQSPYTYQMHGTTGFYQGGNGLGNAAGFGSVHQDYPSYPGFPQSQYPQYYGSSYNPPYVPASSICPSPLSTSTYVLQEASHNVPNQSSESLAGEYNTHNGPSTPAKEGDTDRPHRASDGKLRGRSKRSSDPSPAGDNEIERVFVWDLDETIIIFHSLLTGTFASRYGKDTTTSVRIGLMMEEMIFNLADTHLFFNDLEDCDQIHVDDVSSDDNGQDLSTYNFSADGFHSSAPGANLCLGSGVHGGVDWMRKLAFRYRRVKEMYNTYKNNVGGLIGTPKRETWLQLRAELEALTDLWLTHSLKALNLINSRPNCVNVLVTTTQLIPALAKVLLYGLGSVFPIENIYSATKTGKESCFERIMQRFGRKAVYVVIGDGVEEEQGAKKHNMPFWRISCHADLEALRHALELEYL

The target in this assay is Protein phosphatase EYA2 (Homo sapiens) (UniProt O00167). Description: qHTS for Inhibitors of the Phosphatase Activity of Eya2: Confirmatory Assay for Cherry-picked Compounds.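 For activity change, negative = inhibition: 0% = DMSO wells and -100% = EGTA control giving full inhibition.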 Note: nearly all actives have a fitted effect of over 65% in size. The settings on record: purified EYA2 phosphatase activity, qHTS confirmation; series mostly up to 46.1 µM; activity change, negative = inhibition: at the top concentration. The gist of the method:
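Eya2 (0.2 uM working solution) preincubated 10 min at room temperature with compound in pH 7.5 HEPES buffer with MgCl2, BSA, DTT. OMFP added (50 uM working solution), 10 min more; fluorescence 485/525 nm, normalized to EGTA and DMSO.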
Background: qHTS replaces the single test concentration by a dilution series.
`CN(C)c1ccc(N=c2sc3ccccc3n2C)cc1`: the Potency is 7.57 µM (active). For the molecule `NC(=O)[C@@H]1CC2(CC(c3cccc(NC(=O)COc4ccc(Cl)cc4)c3)=NO2)CN1C(=O)COc1ccc(Cl)cc1` (some centres not stated), the “activity change, negative = inhibition” value was -21.3%.

As for `COc1ccc(-c2csc(-c3ccc(C(=O)O)cc3)n2)cc1`, the “activity change, negative = inhibition” value is -19.6%.

As for `O=C(Oc1ccc(C(=S)N2CCOCC2)cc1)c1ccccc1[N+](=O)[O-]`, the Potency was 13.5 µM (active).

As to `COc1ccc(N2CCN(Cc3cc4c(cc3Br)OCCO4)CC2)cc1`, the Potency is 15.1 µM (active). In the case of `Cc1ccc(NC(=O)CN2C(=O)S/C(=C\c3cc(Cl)c(OCC(=O)O)c(Cl)c3)C2=O)cc1`, the Potency is 19 µM (active). As to `O=C(Nc1nncs1)c1cc(-c2ccco2)nc2ccccc12`, the Potency is 19 µM (active). For `CC1CCC(=NNc2ccc(C(F)(F)F)cc2[N+](=O)[O-])CC1` (configuration not stated), the Potency is 7.57 µM (active). As for `O=C(Nc1nc2c(F)cc(F)cc2s1)c1ccc([N+](=O)[O-])o1`, the “activity change, negative = inhibition” value is -27.1%. As to `CC(=O)Nc1ccc(S(=O)(=O)N2C3CCCC2CC(NC(=O)C2CCCCC2)C3)cc1` (configuration not stated), the “activity change, negative = inhibition” value is -9.63%. As for `CCN1CCN(c2ncnc3scc(-c4ccc(C)cc4)c23)CC1`, the “activity change, negative = inhibition” value was -19%.

With `O=C(COC(=O)c1cc(-c2cccnc2)nc2ccccc12)Nc1ccc(F)cc1F`, the “activity change, negative = inhibition” value was -21.4%. For the molecule `Cc1cc(OC(=O)c2ccc(Cl)cc2)cc(=O)n1C`, the Potency is 2.39 µM (active). In the case of `O=C(Nc1cccc(-c2nnc(-c3ccco3)o2)c1)c1ccccc1`, the “activity change, negative = inhibition” value is -19.3%. `CC1CS(=O)(=O)CCN1N=Cc1ccc([N+](=O)[O-])o1` (configuration not stated): the “activity change, negative = inhibition” value is -2.82%. Consider `Nc1ccccc1C(=O)NNc1c2ccccc2nc2ccccc12`, for which the Potency was 8.49 µM (active). In the case of `CC(=O)Nc1ccc(S(=O)(=O)O)c2cc(S(=O)(=O)O)c(N=Nc3ccc(N=Nc4ccc(S(=O)(=O)O)cc4)c4ccc(S(=O)(=O)O)cc34)c(O)c12`, the Potency was 1.51 µM (active).

As for `Cn1c(=O)c2[nH]c(COc3ccccc3)nc2n(C)c1=O`, the “activity change, negative = inhibition” value was -12.9%. For the molecule `COc1cnc(-c2ccccn2)nc1Oc1ccc(C(C)(C)C)cc1`, the Potency is 3.79 µM (active).

Consider `CC(=O)Nc1ccc(S(=O)(=O)Nc2cccc3cccnc23)cc1`, for which the Potency was 4.78 µM (active).

Regarding `CCc1ccc(NC(=O)COC(=O)c2ccccc2OCC(=O)N(C)C)cc1`, the “activity change, negative = inhibition” value was -4.47%.

For `COc1ccc2cc(C(=O)N3CCN(c4ccc(F)cc4)CC3)[nH]c2c1`, the “activity change, negative = inhibition” value was -5.52%.
